The results in this text go back to PubChem BioAssay (NCI).

SMILES strings stand for the structures. Compounds without any hit were thinned out: in the full panel of roughly 83,000, 20% have a hit.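 In brief: 96-well plates, 48 h treatment, single concentration, percent growth endpoint.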 Calls of active or inactive are those of the source. The calls were made as follows: active = growth percent below 10; inactive = the rest.

This test concerns SF-268 CNS. The test is described as follows: NCI-60 one-dose screen, 48 h (100 = growth as untreated, 0 = no growth, -100 = all killed). The following applies: 10 µM unless noted.
As to `CCCSc1nc(Nc2ccc(S(N)(=O)=O)cc2)c(C#N)c(-c2ccc(Cl)cc2)n1`, the growth is 66% (inactive).
Regarding `CCCCSc1nc(Nc2ccc(S(N)(=O)=O)cc2)c(C#N)c(-c2ccc(Cl)cc2)n1`, the growth is 69.2% (inactive).
Then `Cn1cc(-c2cc3nc(-c4cn(C)c5ncccc45)cc(N)n3n2)c2ccccc21`, with 15% (inactive).
Then `Cc1ccc(C2=NN(c3nc(-c4cc5ccccc5oc4=O)cs3)C(c3ccc(C)cc3)C2)cc1` (centres undefined), with 120% (inactive).
Regarding `Cc1ccc2c(c1)nc(-c1ccccc1)n2CC(=O)N=Nc1c(O)[nH]c2ccc(Br)cc12`, the growth is 0.768% (active).
Then `O=C(Cn1nc(-c2ccccc2)ccc1=O)N/N=C/c1ccc(N2CCOCC2)cc1`, with 98.2% (inactive); and `O=C(NN1C(=O)/C(=C/C=C/c2ccc([N+](=O)[O-])o2)SC1=S)c1ccc(Cl)cc1`, with -86.4% (active); and `CCCCSc1nc(Nc2ccc(S(N)(=O)=O)cc2)c(C#N)c(-c2cc(OC)c(OC)c(OC)c2)n1`, with 60.7% (inactive).
In the case of `COc1cc2c3c(n(CCCN4CCC[C@@H]4CO)c(=O)c2cc1OC)-c1cc2c(cc1C3=O)OCO2`, the growth was -60.8% (active).
Then `Cn1cc(-c2cc(N)n3nc(-c4cn(C)c5ncc(Br)cc45)cc3n2)c2cc(Br)cnc21`, with 50% (inactive); and `Cn1cc(-c2cc(N)n3nc(-c4c[nH]c5ccccc45)cc3n2)c2cccnc21`, with 81.6% (inactive); and `CN(C)c1nc(NCCNS(=O)(=O)c2ccc(C3=Nc4c(N)nc(N)nc4NC(c4ccccc4)C3)cc2)nc(Nc2ccc(F)cc2)n1` (centres undefined), with 46.9% (inactive).
Then `COc1ccc(-c2ccc(SCC(=O)NCCc3ccc(S(N)(=O)=O)cc3)nn2)cc1`, with 103% (inactive).
Then `O=C(CCN1C(=O)/C(=C/c2ccc(F)cc2)SC1=S)N1CCOCC1`, with 86.7% (inactive); and `Cc1cc2nc3c4ccccc4n(CC4=NCCN4)c3nc2cc1C`, with 40.7% (inactive).
As to `Cc1ccc(C(=O)NN2C(=O)/C(=C/C=C/c3ccc([N+](=O)[O-])o3)SC2=S)cc1`, the growth is -86.7% (active).
Consider `Cc1cc2nc3c([nH]c2cc1C)c1ccc(=O)cc1n3CCN(C)C`, for which the growth was 61% (inactive).
Then `N/C(=N\c1nc2ccccc2s1)NC(=O)Nc1c(Cl)cccc1Cl`, with 42.2% (inactive).
Then `Brc1ccc(-c2n(Cc3ccc4ccccc4c3)c(-c3ccccc3)c(-c3ccccc3)[n+]2Cc2ccc3ccccc3c2)cc1`, with -72.1% (active).
Then `C=C1CC[C@@H]2[C@]3(C)COC(c4cn[nH]c4-c4ccc(Br)cc4)O[C@@H]3CC[C@@]2(C)[C@@H]1C/C=C1/C(=O)OCC1O` (some centres undefined), with -13.3% (active).
As for `COc1ccc(-c2nc3cc(C)ccc3n2CC(=O)N=Nc2c(O)[nH]c3ccc(Br)cc23)cc1`, the growth was 23% (inactive).
For the compound `CC12CC[C@@H]3[C@]4(C)COC(c5cn[nH]c5-c5cccc(Br)c5)O[C@@H]4CC[C@@]3(C)[C@@H]1CC(C1=CCOC1=O)O2` (some centres undefined), the growth is 47% (inactive).
Then `COc1c(F)ccc(C(=O)Nc2ccc3nc(NC(=O)C4CCCN(S(=O)(=O)c5ccc(C#N)cc5)C4)sc3c2)c1F` (centres undefined), with 93.5% (inactive); and `COc1ccc2c(c1)c(-c1cc3nc(-c4cn(C)c5ncccc45)cc(N)n3n1)cn2C`, with 11.9% (inactive); and `CC(=O)c1cc(C(=O)c2ccccc2)n2c1ccc1ccccc12`, with 110% (inactive).
With `COc1ccc2[nH]c(=O)c(CSc3nccc(-c4ccc(OC)c(OC)c4)n3)cc2c1`, the growth was 28% (inactive).
Then `COc1ccc(NC(=O)Cn2c3c(sc2=O)[C@H]2[C@@H](O)[C@@H](O)[C@H](O)[C@@H]2CS3)cc1`, with 102% (inactive); and `C=C1CCC2C3(C)COC(c4cccs4)OC3CCC2(C)C1CC(Sc1ccccc1)C1=CCOC1=O` (centres undefined), with 96.6% (inactive).
Then `CC1CN(c2oc(-c3ccc([N+](=O)[O-])cc3)nc2C#N)CC(C)O1` (centres undefined), with 107% (inactive).
With `Cc1occc1C(=O)NN1C(=O)/C(=C/C=C/c2ccc([N+](=O)[O-])o2)SC1=S`, the growth was -64.3% (active).
Then `N=C1N=C(SCc2nc3ccccc3[nH]2)NC(=O)/C1=C/c1ccc(Cl)cc1`, with 112% (inactive); and `O=C(NN1C(=O)/C(=C/C=C/c2ccc([N+](=O)[O-])o2)SC1=S)c1ccccc1O`, with -81.4% (active).
Then `COc1ccc(-c2nc3cc(C)ccc3n2CC(=O)N=Nc2c(O)[nH]c3ccc(Cl)cc23)cc1`, with 21.6% (inactive); and `COC1=C[C@]23CCC(=O)N2CCc2cc4c(cc2[C@@H]3[C@@H]1OC(=O)[C@H](C)O)OCO4`, with 66.2% (inactive).
